Pf growth 96h – Primary qHTS for delayed death inhibitors of the malarial parasite plastid, 96 hour incubation; AID 504834, 2011; 320,000 compounds, 6.9% hits; Potency, µM (titrated, usually from 28.7 µM), without a hit: at the top dose activity change, negative = inhibition, usual class: inhibitors; P. falciparum luciferase reporter growth, 96 h; further: potency means the concentration at half of the fitted maximal effect; on the % scale 0 is the no-effect control and ±100 the full control effect
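Erythrocytes infected with luciferase-expressing P. falciparum were dispensed at 2% hematocrit and 0.05% parasitemia (final), then incubated with compounds 96 hours at 37 C in 5% CO2. Luminescence after detection reagent addition reported growth.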
Shiga inhibitor – A qHTS for Small Molecule Inhibitors of Shiga Toxin; AID 2315, 2010; 290,000 compounds, 9.2% hits; inhibition, % at 38.7 µM; Vero cells, Shiga toxin protein synthesis inhibition reporter; in the data active means inhibition mostly above about 28%, no sharp cut-off; inactive means mostly below about 43%; further: 0% is about no effect
Pf growth 48h – Primary qHTS for delayed death inhibitors of the malarial parasite plastid, 48 hour incubation | P. falciparum luciferase growth in erythrocytes, 48 h | Potency, µM (highest dose often 28.7 µM), without a hit: at the top dose activity change, negative = inhibition, hits mostly inhibitors | 310,000 compounds, 5.9% hits | AID 504832, 2011; further: potency means the concentration at half of the fitted maximal effect; on the % scale 0 is the no-effect control and ±100 the full control effect
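Compounds are pin-transferred into medium, infected erythrocytes (2% hematocrit, 0.1% parasitemia final) are added, and plates sit one parasite generation at 37 C in 5% CO2. Detection reagent is then added and luminescence measured.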
CHX counter – Cycloheximide Counterscreen for Small Molecule Inhibitors of Shiga Toxin | max response, % | AID 2314, 2010 | 300,000 compounds, 12% hits | cell reporter, cycloheximide protein synthesis inhibition counterscreen; in the data active means max response mostly above about 13%, no sharp cut-off; inactive means mostly below about 14%; further: read at 38.3 µM for the half of the compounds with a filed dose; 0% is about no effect
Giardia FBPA inh – qHTS Assay for Inhibitors of Fructose-1,6-bisphosphate Aldolase from Giardia Lamblia. 290,000 compounds, 0.71% hits. purified Giardia FBPA. A8B2U2. Potency, µM (titrated, usually from 59.6 µM), for inactives: at the highest dose activity, negative = inhibition, most hits filed as inhibitors; further: potency means the concentration at half of the fitted maximal effect; on the % scale 0 is the no-effect control and ±100 the full control effect; nearly all actives have a fitted effect of over 55% in size
Target sequence (A8B2U2 whole entry, looked up): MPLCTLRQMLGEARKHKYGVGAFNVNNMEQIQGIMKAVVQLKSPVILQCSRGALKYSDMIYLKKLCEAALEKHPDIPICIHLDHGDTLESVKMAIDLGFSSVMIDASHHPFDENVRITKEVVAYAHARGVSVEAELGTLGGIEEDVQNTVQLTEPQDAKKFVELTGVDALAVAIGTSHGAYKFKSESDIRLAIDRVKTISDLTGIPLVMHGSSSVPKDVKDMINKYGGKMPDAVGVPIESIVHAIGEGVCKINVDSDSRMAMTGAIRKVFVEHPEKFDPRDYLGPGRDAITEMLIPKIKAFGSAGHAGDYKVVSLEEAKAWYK
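Giardia FBPA (40 nM reagent) was preincubated 10 min at RT with compound (up to 57.5 uM final), then substrate plus GAPDH/TPI/NAD/arsenate coupling system with diaphorase/resazurin was added; resorufin fluorescence (525/598 nm) was read after 20 min.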
NS1 function inh – qHTS Assay for Inhibitors of Influenza NS1 Protein Function; 270,000 compounds, 0.4% hits; Potency, µM (titrated, usually from 46.1 µM), inactives show at the top dose activity, positive = more growth; AID 2326, 2010; calls by dose curve; further: potency means the concentration at half of the fitted maximal effect; actives are rising curves; nearly all actives have a fitted effect of over 50% in size
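Read-out: OD600 growth recovery of NS1-expressing budding yeast. Cells grown overnight at 30C in -URA glucose medium, washed, resuspended and diluted 1:100 in 2% galactose assay medium, pH 6.0. Same strain lacking NS1 served as positive control.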
* hit, by the source's call; u = inconclusive; x = not tested or not shown. Shown are actives, neighbours in structure and some others; about 21% of the full set was active somewhere. Unless noted, the call rests on the fitted dose curve; in most records, active means well fitted curve in the direction sought with a large enough effect; inconclusive means small, poorly fitted or top-dose-only effect, or another doubt; inactive means no such curve, though single readings can be large; an effect the other way counts as inactive or inconclusive.

SMILES	Pf growth 96h	Shiga inhibitor	Pf growth 48h	CHX counter	Giardia FBPA inh	NS1 function inh
Cc1cc2c(cc1S(=O)(=O)N1CCN(c3cccc(C)c3C)CC1)OCC(=O)N2	u	13	-15%	-1	-15%	5%
CCOc1ccc(OCc2ccc(C(=O)Nc3cccnc3)cc2)cc1	11%	x	16%	x	x	x
Cc1ccc(CN2CCN(CC(C)C)C(CCO)C2)s1 (stereo not given)	u	82*	15%	39*	0%	-3%
Cc1occc1C(=O)N/N=C/c1c[nH]c2ccccc12	37%	96*	62%	48*	-7%	-8%
CCC(C)C1NC(=O)C(CCNCS(=O)(=O)O)NC(=O)C(NC(=O)C(CCNCS(=O)(=O)O)NC(=O)C(NC(=O)C(CCNCS(=O)(=O)O)NC(=O)CCCCC(C)C)C(C)O)CCNC(=O)C(C(C)O)NC(=O)C(CCNCS(=O)(=O)O)NC(=O)C(CCNCS(=O)(=O)O)NC(=O)C(C(C)CC)NC1=O (stereo not given)	u	x	u	x	-3%	x
COC(=O)c1cccc2c1-c1ccccc1/C2=N\NC(N)=O	u	15	35%	10	10%	-9%
Cc1ccc(CNC(=O)c2cc(C3CC3)nc3c2cnn3C(C)C)cc1	u	x	13µM*	x	x	x
COc1ccccc1NC(=O)c1cnc(SC)nc1	12%	x	26%	-1	6%	-4%
CC(C)(C)OC(=O)N1Cc2ccccc2C[C@H]1C(=O)NCC(=O)Nc1ccc2c(c1)OCCO2	49%	114*	74%	52*	-2%	3%
COC(=O)c1ccc(NC(=O)c2ccccc2N(C)S(=O)(=O)c2ccccc2)cc1	u	8	x	16*	-6%	-8%
CCN(CC)S(=O)(=O)c1ccc(N2CCOCC2)c(NS(=O)(=O)c2ccc(C(C)C)cc2)c1	1.5µM*	-9	2.9µM*	-3	5%	18%
NC1=NC(c2cccnc2)n2c(nc3ccccc32)N1 (stereo not given)	31%	-1	0%	4	3%	3%
COc1ccc(-c2nc3ccccc3n2OC(C)C(=O)O)cc1 (stereo not given)	60%	76*	95%	35*	-11%	4%
CC(C)c1ccc(O)c(NC(=O)c2cncc(Br)c2)c1	u	36*	u	19*	-1%	-3%
CCOC(=O)c1c(CN(C)C)oc2cc(CN(C)C)c(O)c(CSc3ccccc3)c12	2.3µM*	-16	0.37µM*	8	-15%	10%
CCOC(=O)C1C(c2ccccc2)C(C(=O)OCC)C1c1ccccc1 (stereo not given)	u	13	u	1	6%	5%
O=C(c1cc(-c2cccs2)nc2ccccc12)N1CCN(c2ccccc2O)CC1	u	91	u	19*	-13%	x
O=C(c1cc2cc(Cl)ccc2[nH]1)N1CCc2ccccc2C1	-55%	7	u	8	-6%	9%
CSc1ccc(/C=C2\C(=N)N3N=C(CC(=O)N4CCCCC4)SC3=NC2=O)cc1	8%	4	2%	-6	0%	2%
Fc1ccccc1OCCCCSc1ncccn1	141%	22	33%	27*	x	0%
Nc1ccc(-c2nc3ncccc3o2)c(Cl)c1	4%	60*	40%	31*	-3%	-6%
COc1ccc2c(c1)nc(SCC(C)O)n2C (stereo not given)	0%	20	11%	12*	1%	-7%
O=C(/C=C/c1cccc([N+](=O)[O-])c1)N1CCN(c2ccccn2)CC1	u	-7	39%	-2	6%	-11%
O=C(CNC(=O)c1ccc(Cl)cc1Cl)OCC(=O)N1CCCC1=O	25%	x	46%	x	x	x
O=C(COC(=O)C12CC3CC(CC(O)(C3)C1)C2)Nc1cccc(Br)c1	88%	x	159%	x	x	x
O=C(CSc1n[nH]c(-c2ccccc2)n1)N1CCCC1	0%	65*	53%	16	-12%	-7%
CCN1C(=O)c2ccc(C(=O)Nc3ncc(C)s3)cc2C1=O	3%	56*	156%	51*	4%	4%

Screening results: PubChem BioAssay, National Center for Advancing Translational Sciences (NCATS)
